We go through 40 compounds from PubChem BioAssay (NCI).

Where “and” joins values, the source holds several entries; their conditions need not be identical. Equal entries are not always repeated. The panel holds about 83,000 compounds, 20% with a hit somewhere; the sample as a whole holds those more often.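 Step 1: grow cells in 96-well plates. Step 2: add test compound at a single concentration. Step 3: incubate 48 h. Step 4: record percent growth.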 Calls of active or inactive are those of the source.

The assay has as its system MDA-MB-468 breast. Kind of assay: NCI-60 one-dose screen, 48 h (100 = growth as untreated, 0 = no growth, -100 = all killed). As to conditions: 10 µM unless noted. Here is the method: Growth inhibition of the MDA-MB-468 human Breast tumor cell line is measured as a screen for anti-cancer activity. Cells are grown in 96 well plates and exposed to the test compound for 48 hours. Compounds are tested at a single concentration, which is 10^-5 M for most compounds. The reported endpoint is percent growth (GI% or GIPRCNT), where numbers from 0 - 100% represent growth inhibition, and numbers from -100% - 0 represent cell death. For example, a value of 40 represents 60% growth inhibition. A value of 0 means no net growth occurred over the course of the experiment. A value of -40 indicates 40% of cells at the beginning of the experiment died by the end of the experiment. A value of -100 means all cells are dead at the end of the experiment.
NCI-60 Human Tumor Cell Lines Screen was performed using the standard one-dose NCI protocol, which is described in more detail at https://dtp.cancer.gov/discovery_development/nci-60/default.htm.
Compounds with GIPRCNT values below 10 were considered active. Activity score was based on GIPRCNT using the following formula: […]
Score is 0 for GIPRCNT values of 100 or above, 50 for GIPRCNT values of 0, and 100 for GIPRCNT values of -100.
For `Cc1cccc(N2CCN(C(C)C#N)CC2)c1` (stereo not given), the growth was 100% (inactive).
The value for `COC(=O)C12CC(NC(=O)c3csc([C@@H](C[C@H](C(C)C)N(C)C(=O)[C@@H](NC(=O)[C@H]4CCCCN4C)C(C)C)OC(C)=O)n3)(C1)C2` was 42.5% (inactive).
Regarding `O=C(CCc1ccco1)NC1CCN(CC2(c3ccc(Cl)cc3)CCC2)CC1`, the growth is -11.5% (active).
In the case of `C[CH2][Hg][S]c1ccccc1C(=O)O`, the growth is -86.6% (active).
The value for `O=[N+]([O-])CC(O)C(Cl)(Cl)Cl` (stereo not given) was 102% (inactive); that for `CCOC(=O)c1cnc(SCc2ccc(Cl)c(Cl)c2)nc1N1CC1` was -3.19% (active).
To `COC(=O)[C@@H](C)C[C@H](Cc1ccccc1)NC(=O)c1csc([C@@H](C[C@H](C(C)C)N(C)C(=O)C2(NC(=O)[C@H]3CCCCN3C)CCC2)OC(C)=O)n1` belongs 7.04% (active).
The value for `O=C(NC([Se])=NC1CCCCC1)c1ccccc1` was 55% (inactive).
As for `C[C@@H]1C[C@@]2(C)[C@@H](CC[C@@H]3[C@@H]2CC[C@]2(C)C(=O)CC[C@@H]32)CC1=O`, the growth is 95.4% (inactive).
Turning to `Cc1cc(C)c(C[N+](C)(C)C)c(C)c1C`, the growth was 16.1% (inactive).
To `N#C[Se]CCCNS(=O)(=O)C1CC2C=CC1C2` (stereo not given) belongs -30% (active).
To `CC1CCCC(C[N+](C)(C)C)C1=O` (stereo not given) belongs 97.3% (inactive); to `CC(=O)O[C@H](C[C@H](C(C)C)N(C)C(=O)[C@@H](NC(=O)[C@H]1CCCCN1C)C(C)C)c1nc(C(=O)N[C@@H](Cc2ccccc2)C[C@H](C)C(=O)O)c(CCOCc2ccccc2)s1`, 1.12% (active); to `Cc1cnc(/C=C/C(=O)O)cc1-c1cc2c(cc1C)C(C)(C)CCC2(C)C`, 95.4% (inactive).
To `COc1ccc(NP2(=O)OCC(C)(N)CO2)cc1` (stereo not given) belongs 105% (inactive); to `CN1CC(=O)N(O)C1(C)c1cccnc1` (stereo not given), 94.8% (inactive).
Turning to `CN(C)C(=O)Oc1ccccc1`, the growth was 113% (inactive).
The value for `COC(=O)C1=CO[C@@H](C)[C@@H]2CN3CCc4c([nH]c5cc(OC)ccc45)[C@@H]3C[C@H]12` was 107% (inactive); that for `CC12OOC(C)(OO1)C2CCC(=O)OCCNc1ccnc2cc(Cl)ccc12` (stereo not given) was -51.6% (active); that for `NCCc1ccc(OCc2ccccc2)c(OCc2ccccc2)c1` was 48.5% (inactive).
The value for `CN1C(=O)C(=Cc2cn(Cc3ccccc3)c3ccccc23)C(=O)N(C)C1=O` was -49.5% (active).
The value for `C=NCC#N` was 105% (inactive) and 108% (inactive).
`O=S1(=O)OCCO1`: the growth is 98.2% (inactive).
To `COC(=O)[C@@H](C)C[C@H](Cc1ccccc1)NC(=O)c1nc([C@@H](C[C@H](C(C)C)N(C)C(=O)[C@@H](NC(=O)[C@H]2CC(=O)CCN2C)C(C)C)OC(C)=O)sc1C(C)C` belongs 7.54% (active); to `N#CCCc1ccccc1`, 101% (inactive); to `C[Se]C(=O)c1ccccc1OC(C)=O`, 45% (inactive).
The value for `Cc1cc[c-]cc1.Fc1c[c-]c(-c2ccccn2)c(F)c1.N#CCC[PH+](CCC#N)c1ccccc1.[Pt+2]` was 37% (inactive); that for `CC12CCC(O)CC1=CCC1C2CCC2(C)C(O)CCC12` (stereo not given) was 99.4% (inactive).
The value for `Cc1ccc2[nH]c(=S)n(-c3ccc(F)cc3)c(=O)c2c1` was 92.1% (inactive); that for `COc1ccccc1/C=C/[N+](=O)[O-]` was 22.6% (inactive); that for `Cc1cc(C)nc(C)c1.[Cl][Hg][Cl]` was 113% (inactive).
On to `CCC(CC)CC1(C)CC2(C)CCOC2OO1` (stereo not given), for which the growth is 110% (inactive).
To `O=[N+]([O-])/C=C\c1ccc2c(c1)OCO2` belongs 82% (inactive); to `O=C(CCCC1CCCCC1)OCC(Cl)(Cl)Cl`, 113% (inactive).
To `Oc1c(O)c(Cl)c(Cl)c(Cl)c1Cl` belongs 74.2% (inactive); to `COc1ccc(/C=C\c2cc(OC)c(OC)c(OC)c2)cc1N/C=C\C(=O)c1c[nH]c2ccccc12`, 11.3% (inactive); to `Cc1ccc2oc(=O)c3c(c2c1)OC(N)=C(C#N)C3c1ccco1` (stereo not given), 91.4% (inactive).
To `O=C(O)CCCc1ccc(N(CCCl)CCCl)cc1` belongs 77.7% (inactive); to `C[CH2][Pb]([CH2]C)([CH2]C)[O]C(=O)COC`, -49.3% (active).
Regarding `O=C(/C=C/c1ccc(Cl)cc1)c1nc2ccccc2n1Cc1ccc(F)cc1`, the growth is -5.26% (active).
